Structures can show the parent of a compound that is named as a salt.
Key:
Conditions in all cases: 10 µM; exposure time 6 h
[1] = test system: Danio rerio larvae (5 dpf); assay: difference in excitability vs DMSO (percentage points); higher = more excitable than DMSO
Summary of the method: (§1)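 Wild-type zebrafish larvae at 5 dpf were kept in 96-well plates and exposed for 6 h to 100 µL egg water holding library compound at a final concentration of 10 µM. From 3 h into exposure, the plates were held at 28.5 ℃ and photographed every 6 s through a 3-h programme of moving lines and 100 ms, 400Hz tones. Each behaviour was scored by Z-LaP Tracker, a DeepLabCut model, and averaged over 48 larvae per compound. Every value gives the compound mean minus the vehicle control mean, in percentage points.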

[2] = test system: Danio rerio larvae (5 dpf); assay: difference in startle response vs DMSO (percentage points); higher = stronger startle than DMSO
Summary of the method: as §1

[3] = test system: Danio rerio larvae (5 dpf); assay: difference in activity during first hour vs DMSO (percentage points); higher = more activity than DMSO
Summary of the method: as §1

[4] = test system: Danio rerio larvae (5 dpf); assay: difference in habituation to acoustic stimuli vs DMSO (percentage points); higher = more habituation than DMSO
Summary of the method: as §1

[5] = test system: Danio rerio larvae (5 dpf); assay: difference in combined optomotor response to red, green and blue moving lines vs DMSO (percentage points); higher = stronger optomotor response than DMSO
Summary of the method: as §1

| Compound | difference in excitability [1] | difference in startle response [2] | difference in activity during first hour [3] | difference in habituation to acoustic stimuli [4] | difference [5] |
| --- | --- | --- | --- | --- | --- |
| Cc1ccc(C)c(OCCCC(C)(C)C(=O)O)c1 [Gemfibrozil] | 14.3 | -10.7 | -1.6 | -4.26 | 4.28 |
| NCC(=O)CCC(=O)O [5-Aminolevulinic Acid (hydrochloride)] | 11.2 | 1.8 | 1.6 | -2.9 | 2.93 |
| CO[C@H]1/C=C/O[C@@]2(C)Oc3c(C)c(O)c4c(O)c(c(/C=N/N5CCN(C6CCCC6)CC5)c(O)c4c3C2=O)NC(=O)/C(C)=C\C=C\[C@H](C)[C@H](O)[C@@H](C)[C@@H](O)[C@@H](C)[C@H](OC(C)=O)[C@@H]1C [Rifapentine] | 24.8 | -0.153 | -3.15 | 6.16 | 6.78 |
| O=C(Nc1c(Cl)cncc1Cl)c1ccc(OC(F)F)c(OCC2CC2)c1 [Roflumilast] | 18.7 | -2.74 | -14.9 | -8.84 | -5.57 |
| CC(=O)O[C@H]1C(=O)[C@@]2(C)[C@H]([C@H](OC(=O)c3ccccc3)[C@]3(O)C[C@H](OC(=O)[C@H](O)[C@@H](NC(=O)c4ccccc4)c4ccccc4)C(C)=C1C3(C)C)[C@]1(OC(C)=O)CO[C@@H]1C[C@@H]2O [Paclitaxel] | -11.7 | -1.74 | -4.46 | 3.51 | -2.9 |
| C=C[C@H]1CN2CC[C@H]1C[C@H]2[C@H](O)c1ccnc2ccc(OC)cc12 [Quinine] | 11.3 | 10.1 | -2.96 | 0.181 | -0.242 |
| CCOc1nc2cccc(C(=O)OC(C)OC(=O)OC3CCCCC3)c2n1Cc1ccc(-c2ccccc2-c2nn[nH]n2)cc1 (stereo not given) [Candesartan Cilexetil] | 12.4 | -6.23 | -2.86 | -2.83 | -2.76 |
| CCS(=O)(=O)CCn1c([N+](=O)[O-])cnc1C [Tinidazole] | 0.787 | 3.72 | 7.24 | 0.838 | 7.16 |
| CS(=O)(=O)c1cccc(C[C@H](NC(=O)c2c(Cl)cc3c(c2Cl)CCN(C(=O)c2ccc4ccoc4c2)C3)C(=O)O)c1 [Lifitegrast] | 5.68 | 2.04 | 16.5 | 0.0295 | 7.02 |
| c1cnc2cc3c(cc2n1)[C@@H]1CNC[C@H]3C1 [Varenicline (tartrate)] | 0.228 | 1.55 | 3.08 | 5.66 | -2.67 |
| CCCCCCCC(=O)N[C@H](CN1CCCC1)[C@H](O)c1ccc2c(c1)OCCO2 [Eliglustat (hemitartrate)] | 10.1 | -3.5 | 7.49 | 7.96 | 7.51 |
| CO[C@H]1O[C@@H]2O[C@@]3(C)CC[C@H]4[C@H](C)CC[C@@H]([C@H]1C)[C@@]24OO3 [Artemether] | 17.2 | 3.03 | -1.53 | 3.23 | 7.61 |
| O=C(CCCN1CC=C(n2c(=O)[nH]c3ccccc32)CC1)c1ccc(F)cc1 [Droperidol] | 29 | -1.85 | 12.3 | -7.94 | -0.322 |
| OC(Cn1cncn1)(Cn1cncn1)c1ccc(F)cc1F [Fluconazole] | -1.01 | -5.1 | -3.04 | -5.58 | 3.09 |
| COCCCOc1cc(C[C@@H](C[C@H](N)[C@@H](O)C[C@H](C(=O)NCC(C)(C)C(N)=O)C(C)C)C(C)C)ccc1OC [Aliskiren (hemifumarate)] | 16.6 | -3.2 | 10.2 | 0.61 | 3.27 |
| Cc1cn([C@H]2C[C@H](N=[N+]=[N-])[C@@H](CO)O2)c(=O)[nH]c1=O [Zidovudine] | 4.38 | -2.12 | 0.0973 | 1.67 | 6.8 |
| CC(=O)N(O)CCCCCNC(=O)CCC(=O)N(O)CCCCCNC(=O)CCC(=O)N(O)CCCCCN [Deferoxamine (mesylate)] | 4.87 | -4.66 | 10.3 | -2.2 | 2.91 |
| CN(C)CCCN1c2ccccc2Sc2ccc(Cl)cc21 [Chlorpromazine (hydrochloride)] | 12.6 | -0.58 | 13.4 | -8.52 | 6.64 |
| CN(C)CCc1c[nH]c2ccc(C[C@H]3COC(=O)N3)cc12 [Zolmitriptan] | -7.59 | 9.39 | -0.487 | 4.76 | 10.3 |
| Nc1nc(O)c2ncn(CCC(CO)CO)c2n1 [Penciclovir] | 7.86 | 12.1 | 13.9 | -1.73 | 11.3 |
| Clc1ccc(CSC(Cn2ccnc2)c2ccc(Cl)cc2Cl)cc1 (stereo not given) [Sulconazole (nitrate)] | 11.3 | -12.7 | -17.2 | -12 | -16.4 |
| CC#CCC(C)[C@H](O)/C=C/[C@@H]1[C@H]2C/C(=C/CCCC(=O)O)C[C@H]2C[C@H]1O (stereo not given in full) [Iloprost] | -3.4 | -1.91 | 1.64 | -1.61 | 1.64 |
| Nc1cc(N2CCCCC2)nc(N)[n+]1[O-] [Minoxidil] | 2.04 | 3.09 | -1.78 | -5.41 | -0.063 |
| O=C1[C@H](CC[C@H](O)c2ccc(F)cc2)[C@@H](c2ccc(O)cc2)N1c1ccc(F)cc1 [Ezetimibe] | 3.43 | 3.17 | -1.12 | -7.52 | 7.17 |
| COCCOC(=O)C1=C(C)NC(C)=C(C(=O)OC(C)C)C1c1cccc([N+](=O)[O-])c1 (stereo not given) [Nimodipine] | 7.48 | -6.36 | 11.8 | -10.8 | -14.5 |
| COc1ccc(S(=O)(=O)Nc2ccccc2CN(C)C/C=C/c2ccc(Cl)cc2)cc1 [KN-92 (hydrochloride)] | 7.68 | -0.787 | -17.8 | -4.48 | -1.81 |
| C[C@@H]1[C@H](O)[C@@H](C)/C=C/C=C/C=C/C=C/C=C/C=C/C=C/[C@H](O[C@@H]2O[C@H](C)[C@@H](O)[C@H](N)[C@@H]2O)C[C@@H]2O[C@](O)(C[C@@H](O)C[C@@H](O)[C@H](O)CC[C@@H](O)C[C@@H](O)CC(=O)O[C@H]1C)C[C@H](O)[C@H]2C(=O)O [Amphotericin B] | -0.355 | 0.384 | 4.13 | -0.401 | 1.13 |

From the supplement of paper PMC10515830
